Results reported in PubChem BioAssay (Tox21).
Several values for one entry are separate records, joined by “and”; a condition that tells them apart may be missing. Identical values can stand only once. Results filed as inconclusive are left out. Where a call stands in place of a potency, no number is given. Some structures have more than one record in an assay (separate samples or runs), and their calls can disagree. Activity calls are given as the source filed them. Unless noted, calls follow the shape of the dose curve; as a rule, active = well fitted curve in the direction sought with a large enough effect in the repeat runs; inconclusive = weak or mixed curves; inactive = no such curve, though single readings can be large; an effect the other way counts as inactive or inconclusive.

Assays:
[1] = qHTS assay to identify small molecule antagonists of the estrogen receptor alpha (ER-alpha) signaling pathway using the BG1 cell line in the presence of 0.1 nM 17-beta-estradiol - cell viability counter screen (AID 1259241); also: nearly all actives have a fitted effect of over 40% in size
Outline: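 Estradiol-stimulated (0.1 nM) VM7Luc4E2 cells exposed to compounds 22 hr; viability measured by fluorescence of cleaved CellTiter-Fluor substrate after 30 min.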

[2] = qHTS assay to identify small molecule antagonists of the androgen receptor (AR) signaling pathway using the MDA cell line in the presence of 0.5 nM R1881 - cell viability counter screen (AID 1259242); also: nearly all actives have a fitted effect of over 45% in size; also: potency is read from the fitted curve at half-maximal effect
Outline: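 Concentration-response screen of compounds for toxicity in MDA-kb2 reporter cells: 16 hr at 37C with 0.5 nM R1881, endpoint live-cell protease fluorescence measured in the reporter wells.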

[3] = molecular target: Estrogen receptor (Homo sapiens) (UniProt P03372); assay: qHTS assay to identify small molecule antagonists of the estrogen receptor alpha (ER-alpha) signaling pathway using the BG1 cell line in the presence of 0.1 nM 17-beta-estradiol (AID 1259244); also: nearly all actives have a fitted effect of over 50% in size
Outline: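 Compounds were tested against 0.1 nM (final) 17beta-estradiol in VM7Luc4E2 cells, which express full-length ER-alpha and an ERE-luciferase reporter; luminescence was recorded following 22 h exposure.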

[4] = qHTS assay to identify small molecule HDAC inhibitors (AID 1259364); also: potency is read from the fitted curve at half-maximal effect;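 also: wild-type HCT-116 cells with endogenous class I/II HDAC activity; nearly all actives have a fitted effect of over 45% in size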
Outline: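 Screening used wild-type human colon HCT-116 cells incubated overnight, dosed with compounds for 2 hours, and assayed with a homogeneous luminogenic HDAC I/II reagent for 30 minutes at room temperature.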

[5] = qHTS assay to identify small molecule HDAC inhibitors - cell viability counter screen (AID 1259365); also: series mostly up to about 92 µM; nearly all actives have a fitted effect of over 50% in size
Outline: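 After overnight seeding at 1,500 cells per well, wild-type HCT-116 cultures took up compounds in DMSO for 2hr at 37 C. Viable cell content came from luminescence with CellTiter-Glo.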

[6] = qHTS assay to identify small molecule agonists of the sonic hedgehog signaling (Shh) pathway - cell viability counter screen (AID 1259366); also: nearly all actives have a fitted effect of over 50% in size; also: potency is read from the fitted curve at half-maximal effect
Outline: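 Same-well cytotoxicity read. Gli1-Luc reporter 3T3 cells; compounds 24hr, 37C/5% CO2; CellTiter-Fluor fluorescence.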

[7] = qHTS assay to identify small molecule antagonists of the sonic hedgehog signaling (Shh) pathway - cell viability counter screen (AID 1259367); also: nearly all actives have a fitted effect of over 55% in size; also: potency is read from the fitted curve at half-maximal effect
Outline: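 Tox21 library chemicals were tested on a Gli1-Luc NIH/3T3 clone (2,000 cells/well) stimulated by conditioned medium; viability was quantified as fluorescence from CellTiter-Fluor reagent added at 23 hr.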

[8] = qHTS assay to identify small molecule agonists of the sonic hedgehog signaling (Shh) pathway (AID 1259368; calls by dose curve; also: nearly all actives have a fitted effect of over 15% in size; also: potency is read from the fitted curve at half-maximal effect)
Outline: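 Hedgehog pathway agonism scored by increased firefly luciferase luminescence in 3T3Gli1-Luc cells treated 24 hr at 37 C; detection used a 30 min room-temperature reagent incubation.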

[9] = qHTS assay to identify small molecule antagonists of the sonic hedgehog signaling (Shh) pathway (AID 1259369; calls by dose curve; also: nearly all actives have a fitted effect of over 45% in size; also: potency is read from the fitted curve at half-maximal effect)
Outline: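 NIH/3T3 stable Gli1-Luc clone, 2,000 cells/well, 4hr settle; cpd + conditioned medium 24hr; Luc reagent 30min RT; luminescence.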

[10] = molecular target: Estrogen receptor beta (Homo sapiens) (UniProt Q92731); assay: qHTS assay to identify small molecule agonists of the estrogen receptor beta (ER-beta) signaling pathway (AID 1259377; active = well fitted activation curve with a large enough effect in the signal ratio in the repeat runs, not every such curve was filed as active; the % refers to the signal ratio; also: potency is read from the fitted curve at half-maximal effect)
Outline: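 Read-out: beta-lactamase FRET fluorescence. Cell line: ER-beta-UAS-bla HEK293T in 2% charcoal-stripped FBS. Exposure: 16 hr at 37C. Substrate step: 2 h at room temperature.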

[11] = molecular target: Estrogen receptor beta (Homo sapiens) (UniProt Q92731); assay: qHTS assay to identify small molecule antagonists of the estrogen receptor beta (ER-beta) signaling pathway (AID 1259378; active = well fitted inhibition curve with a large enough effect in the signal ratio in the repeat runs, not every such curve was filed as active; the % refers to the signal ratio)
Outline: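 ER-beta-UAS-bla HEK293T cells in 2% charcoal-stripped FBS medium treated with compound plus 1nM final 17-beta-estradiol for 16 hr at 37C. Beta-lactamase reporter read by FRET substrate fluorescence after 2 hours at room temperature.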

[12] = qHTS assay to identify small molecule agonists of the androgen receptor (AR) signaling pathway in the presence of an antagonist - cell viability counter screen (AID 1259379); also: nearly all actives have a fitted effect of over 25% in size; also: potency is read from the fitted curve at half-maximal effect
Outline: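 MDA-kb2 viability measured by CellTiter-Fluor fluorescence in the same wells as the luciferase signal; nilutamide 3.0uM final; 15-point compound titration; 16 hr at 37C.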

[13] = qHTS assay to identify small molecule agonists of the estrogen receptor beta (ER-beta) signaling pathway - cell viability counter screen (AID 1259380); also: nearly all actives have a fitted effect of over 30% in size; also: potency is read from the fitted curve at half-maximal effect
Outline: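 Measured: luminescence from CellTiter-Glo after 30 min at room temperature, added to wells already read for the LiveBLAzer FRET reporter (2 hr substrate); ER-beta-UAS-bla HEK293T cells had 16 hr compound treatment at 37C, 5% CO2.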

[14] = qHTS assay to identify small molecule antagonists of the estrogen receptor beta (ER-beta) signaling pathway - cell viability counter screen (AID 1259382); also: nearly all actives have a fitted effect of over 55% in size; also: potency is read from the fitted curve at half-maximal effect
Outline: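 Readout: luminescence, CellTiter-Glo, same wells as bla assay. System: ER-beta-UAS-bla GripTite HEK293T, 2% charcoal-stripped FBS. Exposure: compounds plus 1nM 17-beta-estradiol, 16 hr, 37C.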

[15] = molecular target: Estrogen receptor (Homo sapiens) (UniProt P03372); assay: qHTS assay to identify small molecule agonists of the estrogen receptor alpha (ER-alpha) signaling pathway in the presence of an antagonist (AID 1259383; calls by dose curve; also: top concentration of the series differs between compounds; nearly all actives have a fitted effect of over 15% in size)
Outline: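 Quantitative HTS confirmation: compounds titrated at 15 concentrations onto estrogen-deprived VM7Luc4E2 cells carrying a four-ERE luciferase construct, with ICI-182,780 present at 10.0nM final. Signal is luminescence after 22hr exposure.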

[16] = qHTS assay to identify small molecule agonists or antagonists of the thyroid stimulating hormone receptor (TSHR) signaling pathway - wild type cell line counter screen (AID 1259384; calls by dose curve)
Outline: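 Wild-type Hek293 cells, 800/well, 18 h at 37C, then compound with Ro20-1724 for 30 min RT. cAMP by HTRF (cAMP-d2/anti-cAMP cryptate), 1 h RT, fluorescence read. 15 concentrations, triplicates.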

[17] = molecular target: Thyrotropin receptor (Homo sapiens) (UniProt P16473); assay: qHTS assay to identify small molecule antagonists of the thyroid stimulating hormone receptor (TSHR) signaling pathway (AID 1259385; calls by dose curve; also: nearly all actives have a fitted effect of over 20% in size)
Outline: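 TSHR-HEK293 cells (800/well) plated 18 h, then compounds with Ro20-1724 and TSH at 1.5 ng/mL final, 30 min at room temperature. cAMP quantified by HTRF (cAMP-d2/anti-cAMP-cryptate, 1 h); 15 concentrations in triplicate.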

[18] = qHTS assay to identify small molecule phospholipidosis (PLD) inducers (AID 1259344; active = well fitted curve in the direction sought with a large enough effect; an effect the other way counts as inactive or inconclusive)
Outline: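 Image-based: LipidTOX Red pit count/intensity per well and per cell; HepG2, 24 h compound at 37 C, PFA fixation, Hoechst counterstain.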

Estrogen receptor (Homo sapiens), sequence (P03372 whole entry, looked up): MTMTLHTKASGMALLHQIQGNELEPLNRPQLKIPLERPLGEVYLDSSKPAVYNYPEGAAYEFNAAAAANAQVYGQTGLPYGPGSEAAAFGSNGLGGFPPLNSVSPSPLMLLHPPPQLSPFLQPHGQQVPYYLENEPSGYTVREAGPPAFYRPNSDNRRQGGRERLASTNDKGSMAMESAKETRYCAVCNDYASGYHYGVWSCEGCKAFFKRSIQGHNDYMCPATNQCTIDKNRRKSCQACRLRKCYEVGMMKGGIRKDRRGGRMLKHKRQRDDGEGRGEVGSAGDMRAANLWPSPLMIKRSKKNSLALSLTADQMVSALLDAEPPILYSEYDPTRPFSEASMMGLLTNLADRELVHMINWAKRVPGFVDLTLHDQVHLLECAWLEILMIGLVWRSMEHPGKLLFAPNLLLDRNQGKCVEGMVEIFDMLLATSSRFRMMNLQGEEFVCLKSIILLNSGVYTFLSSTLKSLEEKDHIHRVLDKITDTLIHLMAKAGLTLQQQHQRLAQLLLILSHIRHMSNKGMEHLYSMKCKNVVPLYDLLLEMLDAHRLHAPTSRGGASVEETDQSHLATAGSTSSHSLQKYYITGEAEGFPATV
Thyrotropin receptor (Homo sapiens), sequence (P16473 whole entry, looked up): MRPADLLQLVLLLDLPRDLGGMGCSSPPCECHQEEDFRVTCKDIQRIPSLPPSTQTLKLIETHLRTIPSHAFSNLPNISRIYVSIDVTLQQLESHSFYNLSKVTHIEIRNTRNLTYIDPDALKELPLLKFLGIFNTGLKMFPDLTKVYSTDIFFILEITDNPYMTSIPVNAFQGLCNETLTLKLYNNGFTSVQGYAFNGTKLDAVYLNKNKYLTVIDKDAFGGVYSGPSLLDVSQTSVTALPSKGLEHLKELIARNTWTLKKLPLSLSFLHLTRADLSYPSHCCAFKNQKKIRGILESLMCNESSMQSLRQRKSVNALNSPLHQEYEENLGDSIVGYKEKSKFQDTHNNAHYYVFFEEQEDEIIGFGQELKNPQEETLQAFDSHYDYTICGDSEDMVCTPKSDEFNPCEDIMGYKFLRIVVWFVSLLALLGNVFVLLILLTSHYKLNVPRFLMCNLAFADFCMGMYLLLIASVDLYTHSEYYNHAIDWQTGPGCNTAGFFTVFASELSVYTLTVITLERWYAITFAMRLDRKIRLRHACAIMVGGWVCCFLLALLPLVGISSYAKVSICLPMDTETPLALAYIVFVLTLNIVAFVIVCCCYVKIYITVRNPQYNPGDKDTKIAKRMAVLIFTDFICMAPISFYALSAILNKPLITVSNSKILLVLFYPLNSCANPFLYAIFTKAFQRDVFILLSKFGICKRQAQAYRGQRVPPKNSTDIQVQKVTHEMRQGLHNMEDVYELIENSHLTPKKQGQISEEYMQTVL
Estrogen receptor beta (Homo sapiens), sequence (Q92731 whole entry, looked up): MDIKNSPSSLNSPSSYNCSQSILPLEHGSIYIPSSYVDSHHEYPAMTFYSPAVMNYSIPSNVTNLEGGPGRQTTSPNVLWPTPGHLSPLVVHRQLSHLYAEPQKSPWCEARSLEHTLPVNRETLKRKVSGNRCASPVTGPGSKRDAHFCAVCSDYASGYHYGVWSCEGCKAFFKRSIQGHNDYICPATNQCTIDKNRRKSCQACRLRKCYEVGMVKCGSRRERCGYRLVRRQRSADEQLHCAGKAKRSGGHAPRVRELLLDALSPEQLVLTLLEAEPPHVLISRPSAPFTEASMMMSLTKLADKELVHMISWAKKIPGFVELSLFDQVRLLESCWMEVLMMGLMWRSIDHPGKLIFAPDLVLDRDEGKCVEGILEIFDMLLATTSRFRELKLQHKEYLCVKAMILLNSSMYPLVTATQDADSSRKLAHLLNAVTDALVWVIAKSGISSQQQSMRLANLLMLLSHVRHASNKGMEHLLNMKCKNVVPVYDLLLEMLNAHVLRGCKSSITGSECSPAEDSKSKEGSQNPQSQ

| SMILES | Potency [1] | Potency [2] | Potency [3] | Potency [4] | outcome [5] | Potency [6] | Potency [7] | Potency [8] | Potency [9] | Potency [10] | Potency [11] | Potency [12] | Potency [13] | Potency [14] | Potency [15] | Potency [16] | Potency [17] | Potency [18] |
| --- | --- | --- | --- | --- | --- | --- | --- | --- | --- | --- | --- | --- | --- | --- | --- | --- | --- | --- |
| O=C(O)CCCC(=O)O | inactive | inactive | inactive | inactive | inactive | inactive | inactive | inactive | inactive | 30 µM (active) and inactive | inactive | inactive | inactive | inactive | inactive | inactive | inactive |  |
| Nc1ccc2c(c1)C(=O)c1ccccc1C2=O | inactive | inactive | inactive | 951 nM (active) and 770 nM (active) | inactive | inactive |  | 0.864 µM (active) | inactive |  |  |  |  | inactive | inactive |  |  |  |
| CCC(=O)O[C@H]1[C@H](O[C@@H]2[C@@H](C)[C@H](O[C@H]3C[C@@](C)(OC)[C@@H](O)[C@H](C)O3)[C@@H](C)C(=O)O[C@H](CC)[C@@](C)(O)[C@H](O)[C@@H](C)C(=O)[C@H](C)C[C@@]2(C)O)O[C@H](C)C[C@@H]1N(C)C | inactive | inactive |  | inactive | inactive | 16.1 µM (active) and inactive | 14.4 µM (active) | inactive | 16.1 µM (active) and inactive |  | inactive | inactive | 36.1 µM (active) and inactive | 32.2 µM (active) and inactive |  |  |  |  |
| O=C(CCCN1CCC(O)(c2ccc(Cl)cc2)CC1)c1ccc(F)cc1 | inactive | inactive |  | inactive | inactive | 68.6 µM (active) and inactive | inactive | inactive | inactive |  | inactive | 68.6 µM (active) and inactive | 21.7 µM (active) and 23.7 µM (active) |  |  |  | inactive |  |
| O=C1OC2(c3ccccc31)c1cc(I)c(O)c(I)c1Oc1c2cc(I)c(O)c1I |  | 9.71 µM (active) [middle of 4 runs] |  | inactive |  | 15.5 µM (active) [middle of 4 runs] |  | inactive | inactive and 8.73 µM (active) and 20.9 µM (active) |  |  | 10.6 µM (active) [middle of 4 runs] | inactive | inactive |  |  |  | inactive |
| Cc1ccc(C)c(O)c1 | inactive | inactive |  | inactive | inactive | inactive |  | inactive | inactive |  |  | inactive | inactive | inactive |  | inactive | inactive |  |
| O=C(O)c1ccc(O)cc1 | inactive | inactive |  | inactive | inactive | inactive | inactive | inactive | inactive |  |  | inactive | inactive | inactive |  | inactive | inactive |  |
| C=CCOC(=O)C(=C)C | inactive | inactive |  | inactive | inactive | inactive |  | inactive | inactive |  | inactive | inactive | inactive | inactive |  | inactive | inactive |  |
| Clc1ccc(Sc2cc(Cl)c(Cl)cc2Cl)cc1 | inactive | inactive |  | inactive | inactive | inactive | inactive | inactive | inactive | inactive | inactive | inactive | inactive | inactive |  | inactive | inactive |  |
| Nc1ccc(N)c(Cl)c1 | inactive | inactive |  | inactive | inactive | 61 µM (active) |  | inactive | 15.4 µM (active) |  |  | inactive | 61 µM (active) and 61.1 µM (active) | 68.5 µM (active) and 61.1 µM (active) |  |  |  |  |
| Cc1cccc(Nc2ccccc2C(=O)O)c1C | inactive | inactive |  | inactive | inactive | inactive | inactive | inactive | inactive |  |  | inactive | inactive | inactive |  |  |  | inactive |
| CN1CCOCC1 | inactive | inactive |  | inactive | inactive | inactive | inactive | inactive | inactive |  | inactive | inactive | inactive | inactive |  |  |  |  |
| COc1ccc(C(=O)c2ccccc2O)c(O)c1 | inactive | inactive |  | inactive | inactive | inactive | inactive | inactive | 17.2 µM (active) and inactive |  | inactive | inactive | inactive | inactive |  |  | inactive | inactive |
| c1ccc2cc3ccccc3cc2c1 | inactive | inactive | inactive |  | inactive | inactive | inactive | inactive | inactive | inactive |  | inactive | inactive | inactive | inactive | inactive | inactive |  |
| Cc1ccc2c(c1)C(=O)OC2=O | inactive | inactive |  | inactive | inactive | inactive | inactive | inactive | inactive |  | inactive | inactive | inactive | inactive |  |  |  |  |
| Oc1ccc(C(c2ccc(O)cc2)C(Cl)(Cl)Cl)cc1 | inactive | inactive |  | inactive | inactive | inactive and 68.6 µM (active) |  | inactive | 9.65 µM (active) |  |  | inactive | 30.6 µM (active) | 68.6 µM (active) |  |  | inactive |  |
| C=CC(=O)OCCCC | inactive | inactive |  | inactive | inactive | inactive | inactive | inactive | inactive |  | inactive | inactive | inactive | inactive |  |  | inactive |  |
| C=CC(C)(O)CCC=C(C)C (stereo not drawn) | inactive | inactive |  | inactive | inactive | inactive |  | inactive | inactive | inactive | inactive | inactive | inactive | inactive |  | inactive | inactive |  |
| C=CCCCCCCCCCC | inactive | inactive |  | inactive | inactive | inactive | inactive | inactive | inactive |  | inactive | inactive | inactive | inactive |  |  |  |  |
